# ATXN viability = Viability Counterscreen for Primary qHTS for Inhibitors of ATXN expression; hit rate 0.49% among 400,000; AID 651635, 2014; S2 cells (HEK-293 line with an ATXN2-luciferase reporter) viability, CellTiter-Fluor protease fluorescence, 24 h; Potency, µM (highest dose often 56.7 µM), most hits filed as cytotoxic; also: potency is read from the fitted curve at half-maximal effect; nearly all actives have a fitted effect of over 40% in size
# ATXN2 expr inh = Primary qHTS for Inhibitors of ATXN expression; HEK-293 ATXN2-luciferase reporter, luminescence, 24 h; Potency, µM (titrated, usually from 57 µM), without a hit: top-dose activity change, negative = inhibition, actives largely listed as inhibitors; hit rate 0.72% among 360,000; AID 1745845, 2022; also: potency is read from the fitted curve at half-maximal effect; % is scaled to controls: 0 for no effect and ±100 for the full control effect; nearly all actives have a fitted effect of over 55% in size
#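 ATXN2-luciferase reporter cells (luciferase flanked by upstream and downstream ATXN2 gene portions) were treated 24 h at 37 °C with compounds at up to 57 uM. SteadyGlo luminescence gave expression; GF-AFC fluorescence gave viability.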
# USP2a block = qHTS Assay for Inhibitors of Ubiquitin-specific Protease USP2a Using CHOP2 as the Reporter. USP2 core, Ub-CHOP2 coupled fluorogenic reporter, 485/531. AID 463254, 2010. hit rate 0.01% among 330,000. Ubiquitin carboxyl-terminal hydrolase 2 (Homo sapiens), O75604. Potency, µM (highest dose often 38.3 µM), for inactives: top-dose activity change, negative = inhibition, hits mostly inhibitors;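 also: potency is read from the fitted curve at half-maximal effect; plate controls were DMSO wells for no effect and full inhibition by NEM control for full effect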
# Target sequence (O75604 whole entry, looked up): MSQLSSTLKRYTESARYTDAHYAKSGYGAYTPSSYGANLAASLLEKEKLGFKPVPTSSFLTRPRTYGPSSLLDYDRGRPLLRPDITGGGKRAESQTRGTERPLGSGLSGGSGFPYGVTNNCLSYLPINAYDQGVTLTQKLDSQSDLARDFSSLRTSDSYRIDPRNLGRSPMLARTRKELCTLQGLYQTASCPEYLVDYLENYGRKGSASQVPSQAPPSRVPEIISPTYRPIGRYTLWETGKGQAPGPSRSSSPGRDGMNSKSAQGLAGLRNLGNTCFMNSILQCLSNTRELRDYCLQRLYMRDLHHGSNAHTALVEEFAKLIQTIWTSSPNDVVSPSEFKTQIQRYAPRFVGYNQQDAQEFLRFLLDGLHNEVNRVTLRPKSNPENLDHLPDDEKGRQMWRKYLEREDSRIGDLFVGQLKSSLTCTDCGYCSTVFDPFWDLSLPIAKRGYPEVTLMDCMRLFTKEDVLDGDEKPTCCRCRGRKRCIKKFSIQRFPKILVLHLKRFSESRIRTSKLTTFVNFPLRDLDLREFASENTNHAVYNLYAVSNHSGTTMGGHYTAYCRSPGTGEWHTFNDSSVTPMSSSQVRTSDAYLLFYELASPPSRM
#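 Deubiquitinase activity read as fluorescence (485/531 nm) after Ub-CHOP2 cleavage activates the enterokinase reporter on its substrate; USP2 core 10nM, Ub-CHOP2 and substrate 25nM each, 30min compound preincubation then 60min RT; data normalized to NEM, curves fitted.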
# USP1 inh = Inhibitors of USP1/UAF1: Primary Screen. Potency, µM (top dose mostly 57.1 µM), without a hit: top-dose activity change, negative = inhibition, actives largely listed as inhibitors. recombinant USP1/UAF1, Ub-Rhodamine cleavage fluorescence. hit rate 0.23% among 390,000; also: potency is read from the fitted curve at half-maximal effect; % is scaled to controls: 0 for no effect and ±100 for the full control effect; nearly all actives have a fitted effect of over 60% in size
#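 Step one: compound is pinned into 1nM USP1/UAF1 in HEPES pH 7.8 buffer with TCEP. Step two: 15 min room-temperature incubation. Step three: Ub-Rho (150nM final) starts cleavage, tracked by fluorescence over six one-minute reads.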
# IL-1B inflam inh = qHTS for Inhibitors of Inflammasome Signaling: IL-1-beta AlphaLISA Primary Screen; hit rate 4.7% among 360,000; THP-1 LPS/ATP IL-1B secretion, AlphaLISA, 16 h; stronger effect = lower value; activity change, % at 57.5 µM; AID 743279, 2014; in the data active = activity change below about -50%; inconclusive = mostly about -30% to -49%; also: % is scaled to controls: 0 for no effect and ±100 for the full control effect
#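 Secreted IL-1B measured by AlphaLISA bead assay after 16 h compound exposure of THP-1 cells; compounds (final up to 57.5 uM) added 1 h before LPS (250 ng/mL) and ATP (1.25 mM) stimulation; lower signal means less secretion.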
# An asterisk follows results filed as active; i = inactive; ? = inconclusive; · = no result given; ! = not active in a repeat; [ ] = remark or other dose. Shown are actives, neighbours in structure and some others; about 4.8% of the full set was active somewhere. Unless noted, calls follow the shape of the dose curve; as a rule, active = well fitted curve in the direction sought with a large enough effect; inconclusive = small, poorly fitted or top-dose-only effect, or another doubt; inactive = no such curve, though single readings can be large; an effect the other way counts as inactive or inconclusive.
SMILES,ATXN viability,ATXN2 expr inh,USP2a block,USP1 inh,IL-1B inflam inh
CCN(CC)C(=O)c1ccc(C2=CC3(CCNCC3)Oc3cccc(O)c32)cc1,·,-4%,·,·,·
O=C(Nc1ccc(Cl)c(C(F)(F)F)c1)NC1CC2CCCC(C1)N2Cc1ccccc1 (centres undefined),?,?,1%,-6%,-106*
CCN1C[C@]2(OC(=O)c3ccccc3NC(C)=O)CC[C@H](OC)[C@@]34[C@H]5CC6[C@@H](OC)C[C@](O)(C(C[C@@H]23)[C@@H]14)[C@@]5(O)[C@@H]6OC,·,4%,·,·,·
N[C@@H](Cc1ccc(Oc2cc(I)c(O)c(I)c2)c(I)c1)C(=O)O,i,3%,·,·,·
Cc1cc(N2CCOCC2)ccc1/C=C1\C(=O)NC(=O)N(c2ccccc2)C1=O,i,-9%,2%,-13%,-6
CC(=O)OC(C)(C)/C=C/C(=O)[C@](C)(O)C1[C@H](O)C[C@@]2(C)C3CC=C4C(C[C@H](O)C(=O)C4(C)C)[C@]3(C)C(=O)C[C@]12C (some centres undefined),?,?,12%,-24%,-106*
CCN(CC)C(=O)N[C@@H]1C=C2c3cccc4[nH]cc(c34)C[C@@H]2N(C)C1,i,0%,·,·,·
COc1ccc(CCNc2oc(-c3ccc(OC)c(OC)c3)nc2P(=O)(OC)OC)cc1OC,?,-6%,4%,-17%,-1
Cc1nnc2n1-c1sc(CCc3ccc(CC(C)C)cc3)cc1C(c1ccccc1Cl)=NC2C (centres undefined),32µM*,35µM*,·,·,·
CN1CC(C(=O)c2cccc(C(F)(F)F)c2)C(c2ccc(Cl)cc2)C1 (centres undefined),i,-14%,2%,-18%,-83*
CNC(=O)Oc1cccc(-c2cn3cc(Cl)ccc3n2)c1,i,-41%,3%,-4%,-7
N#Cc1cn(C2OC(CO)C(O)C2O)c2ncnc(N)c12 (centres undefined),?,?,·,-20%,-108*
COc1cc([N+](=O)[O-])c2ncccc2c1[N+](=O)[O-],?,?,·,·,-117*
COc1ccc2cc1Oc1ccc(cc1)C[C@H]1c3cc(c(OC)cc3CCN1C)Oc1c(OC)c(OC)cc3c1[C@@H](C2)N(C)CC3,?,?,3%,?,?
Nc1c(Cl)c(Cl)c(Cl)c(Cl)c1Cl,i,-8%[116 µM],·,·,·
COc1ccc(OC)c([C@H](O)[C@H](C)N)c1,i,·,·,·,·
O=C(O)CC1OCC=C2CN3CCC45c6ccccc6NC4C1C2CC35 (centres undefined),i,·,-7%,7%,8
CC(C)Cc1nnc(NC(=O)CCC(=O)N2CCN(CCOC(c3ccccc3)c3ccccc3)CC2)s1,i,0%,2%,-17%,-2
O=C(NCc1ccc(Cl)cc1)C(=O)NCC(c1cccnc1)N1CCN(c2ccccc2)CC1 (centres undefined),i,3%,·,?,·
CC(=O)OC1CC[C@@]2(C)C(=CC(=O)C3C4CCC(OC(C)=O)[C@@]4(C)CCC32)C1 (some centres undefined),?,-4%,·,-17%,6
COc1cccc(C(=O)C2CN(C)CC2c2ccc(Cl)cc2)c1 (centres undefined),i,-17%,-2%,-4%,-59*
O=C1C=C2C=C[C@H]3C[C@]2(O1)[C@@H]1CCCCN13,i,5%,2%,-10%,-21
Cc1nccn1-c1c([N+](=O)[O-])c(=O)n(C)c2ccccc12,?,8%,0%,-20%,-92*
CN1CC[C@@]2(C)c3cc(O)ccc3N(C)[C@@H]12,14µM*,-22%,·,28µM*,-26
CC(C)c1ccc(C(c2c(O)c3ccccc3oc2=O)c2c(O)c3ccccc3oc2=O)cc1,i,·,·,28µM*,20
SMILES,ATXN viability,ATXN2 expr inh,USP2a block,USP1 inh,IL-1B inflam inh
COc1ccc(C(=O)OCC(=O)Nc2ccc([N+](=O)[O-])cc2OC)c(O)c1,?,?,0%,-22%,16
NC(=O)c1cn(C2OC(CO)C(O)C2O)c2ncnc(N)c12 (centres undefined),·,0.28µM*!,3%,-17%,-81*!
CCC(=O)N1N=C(c2c(O)n(C)c(=O)n(C)c2=O)CC1c1ccccc1 (centres undefined),?,·,-2%,-18%,250
COc1ccccc1CCNC1CCC(C(C)(C)C)CC1 (centres undefined),?,?,0%,-11%,-65*
NC(=Nc1ccccc1)NN=Cc1c[nH]c2ccccc12,?,-3%,·,-15%,-109*
COc1ccc(CCNC(C)CCc2ccc(OC)cc2)cc1 (centres undefined),i,-24%,5%,?,-64*
COCCCn1c(N)c(C(=O)OCCOC)c2nc3ccccc3nc21,i,-11%,-1%,-7%,-19
CC(C)N(C(=O)CCl)c1ccccc1,?,-22%,·,-15%,-51*
Cc1cc(-c2nc3ncccc3o2)ccc1NC(=O)c1ccccc1Br,?,24%,·,-15%,·
O=C1NC(=O)C(=Cc2ccc(OCCOc3ccc([N+](=O)[O-])cc3)cc2)C(=O)N1,i,2%,2%,-11%,-59*
C[C@]12CC[C@H](O)C[C@H]1CC[C@@H]1[C@@H]2CC[C@]2(C)[C@@H](C3=CC(=O)OC3)CC[C@]12O,?,0.32µM*,1%,-12%,?
C=Cc1cc(OC)c2c(c1)c(=O)oc1c2cc(OC)c2c(O)ccc(C3OC(C)C(O)C(C)(O)C3O)c21 (centres undefined),i,1.7µM*,·,-11%,-100*
CC(C)(C)NCC(O)c1cc(Cl)c(N)c(C(F)(F)F)c1 (centres undefined),?,3%,·,·,·
c1ccc(CNC2CCCCCCC2)cc1 (tested in a mixture with another compound),i,-16%,·,1%,-74*
COc1ccccc1Sc1ccccc1CC(C)N (centres undefined),i,-18%,0%,-11%,-56*
O=C(O)Cn1cc(/C=C2\C(=O)NC(=O)N(c3ccc(Cl)cc3)C2=O)c2ccccc21,i,·,-6%,-21%,39
